# Unmarked numbers belong to inactive results. How the calls were made is not given here.
# Target: Pantothenate synthetase (Mycobacterium tuberculosis (strain ATCC 25618 / H37Rv)) (UniProt P9WIL5)
# Test: Recombinant Mtb pantothenate synthetase (PanC) inhibitors, coupled enzyme, confirmatory (AID 375);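 further: 0% = full reaction with vehicle and 100% = no enzyme background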
# Details: coupled enzyme assay; at 10 µM, hits give high values
# Chain of Pantothenate synthetase (Mycobacterium tuberculosis (strain ATCC 25618 / H37Rv)) (P9WIL5 whole entry, looked up): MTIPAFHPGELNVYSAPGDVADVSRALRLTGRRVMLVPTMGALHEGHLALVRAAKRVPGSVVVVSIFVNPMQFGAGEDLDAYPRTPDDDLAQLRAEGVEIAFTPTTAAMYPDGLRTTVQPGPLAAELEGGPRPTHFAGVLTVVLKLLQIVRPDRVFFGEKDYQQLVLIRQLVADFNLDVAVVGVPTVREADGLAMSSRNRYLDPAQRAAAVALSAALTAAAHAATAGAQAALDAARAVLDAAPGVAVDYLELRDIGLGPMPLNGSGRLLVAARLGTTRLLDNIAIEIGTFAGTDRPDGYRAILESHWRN
row,SMILES,inhibition [%]
1,NC(N)=NC(=O)c1nc(Cl)c(N)nc1N,0
2,CCC1(CC)C(=O)C(C)(C)C(=O)OC1c1cccs1 (centres undefined),0
3,Cn1c(=O)[nH]c(=O)c2c1nc(N1CCCCCC1)n2CCCSc1nc2ccccc2o1,8
4,CCOC(=O)c1c(NC(=O)CSc2nc3c(c(=O)n(C)c(=O)n3C)n2C(C)C)sc(C)c1C,10
5,Cc1nc2ccccc2c(=O)n1/N=C/c1ccncc1,3
6,CCOc1ccccc1C(=O)NCCC(=O)O,2
7,CC(=O)c1ccc(NC2OC(C)C(O)C(O)C2O)cc1 (centres undefined),3
8,CCNC(=O)CC1C(=O)N(c2ccccc2)C(=O)N1CCC(C)C (centres undefined),0
9,O=c1nc(N2CCCC2)nc(Nc2ccccc2)[nH]1,0
10,Cc1nnc(NCc2n[nH]c(=O)c3ccccc23)c2ccccc12,13
11,CCCc1[nH]nc2c1C(c1cn[nH]c1-c1ccc(F)cc1)C(C#N)=C(N)O2 (centres undefined),10
12,O=C(NCc1ccco1)C1(S(=O)(=O)c2ccc(Cl)cc2)CC1,0
13,O=S(=O)(NCCCCCNS(=O)(=O)c1ccccc1)c1ccccc1,6
14,CCCN(CCC)C(=O)C1CCN(c2cc(C)nc3c(-c4ccc(OC)c(OC)c4)c(C)nn23)CC1,0
15,C=CCSc1n[nH]c(-c2ccc(OC)cc2)n1,0
16,CC(C)N1C(=O)C2C(C(=O)NC3CCCCC3)C3C=CC2(O3)C1C(=O)NC1CCCC1 (centres undefined),0
17,Cc1nc2ncnn2c(N2CCC(C(=O)NCC3CCCO3)CC2)c1Cc1ccccc1 (centres undefined),0
18,COc1ccccc1C(=O)n1nc(-c2ccc(Cl)cc2)nc1N,3
19,Clc1ccc(OCCCn2cncn2)cc1Cl,0
20,Cc1cc(Nc2ccccc2)n(-c2ccccc2)n1,3

row,SMILES,inhibition [%]
1,O=C(CSc1ncnc2c1oc1ccccc12)Nc1ccccc1C(F)(F)F,0
2,COc1ccc(Cn2nnnc2C(c2cc3cc(C)cc(C)c3[nH]c2=O)N2CCOCC2)cc1 (centres undefined),0
3,COC(=O)Cn1cnc2c(nnn2-c2ccc(C)cc2)c1=O,0
4,COc1nnc(-c2ccc(C)c(S(=O)(=O)NCCO)c2)c2ccccc12,3
5,CCOC(=O)c1cccc(NC(=O)CSc2nc3cccnc3n2C)c1,0
6,COc1ccccc1NC(=O)c1nnn(CC(=O)Nc2ccccc2)c1N,1
7,Cc1cc(NC(=O)CSc2nc3ccsc3c(=O)n2NC(=O)c2ccccc2)no1,1
8,Cc1cc(C)c2ccc(N)nc2c1O,0
9,CCn1ncc(Cl)c1C(=O)Nc1ccncc1,3
10,O=C(CCCn1c(=O)[nH]c2ccsc2c1=O)N1CCN(c2ccccn2)CC1,3
11,O=C(c1ccco1)N1CCN(C2=NS(=O)(=O)c3ccccc32)CC1,0
12,CC(=O)Nc1cc2c(nc1C)nc(C)n2Cc1ccc(Br)cc1,0
13,CCOc1ccc(NC(=O)CN2CCN(CC(=O)Nc3ccc(F)c(F)c3)CC2)cc1,0
14,COc1ccc(OC)c(NC(=O)c2nnn(Cc3ccc(Br)cc3F)c2N)c1,0
15,O=C1c2ccccc2C(=O)N1CCCCN1CCN(CCCCN2C(=O)c3ccccc3C2=O)CC1,5
16,CCOC(=O)N1CCN(c2ncnc3c2[nH]c2ccc(OC)cc23)CC1,0
17,Cc1c(O)c(CN2CCCC(C)C2)cc2c3c(c(=O)oc12)CCC3 (centres undefined),9
18,CCOc1ccc2nc(SCC(=O)Nc3ncccn3)[nH]c2c1,0
19,Cc1ccc(-n2c(Cn3cnc4ccccc43)nnc2SCC(=O)O)cc1,0
